Measurements published in PubChem BioAssay AID1034 (Columbia University Molecular Screening Center, 2008).
The list shows a part of the results. Unmarked numbers belong to inactive results.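 Rule for the calls: active = activation above 30% in triplicate retests at 2 µM, then confirmed by visual review of the well images; inactive = the rest.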

Experiment: enhancers of VCAM1 induction in HUVEC – imaging, triplicate retest, confirmation (AID 1034);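 note: scaled per plate between unstimulated and TNFa-stimulated DMSO control wells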
Conditions: HUVEC TNFa-stimulated VCAM-1 immunofluorescence imaging; at 2 µM; stronger effect = higher value

Compound | activation [%]
CCOc1cc(-c2cc(-c3ccc(OC)cc3)nc(N)c2C#N)ccc1O | -5.2
CC1=NN(C(C)C)C(=O)C1 | -8.4
CC(=O)c1cnn(-c2cc(Oc3ccc(F)cc3)ncn2)c1C | -14.8
O=C(Nc1ccncc1)c1c(F)cccc1F | -14.6
COc1ccc(/C=N/Nc2nc3ccccc3o2)cc1OC | -3.9
COc1ccc(OC)c(N=Cc2c(O)[nH]c3ccccc23)c1 | -13.9
COCCNS(=O)(=O)c1cc(Br)ccc1OC | -14.1
CCN(CC(=O)Nc1ccc2c(c1)OCCO2)Cc1cc(=O)oc2cc(C)c(C)cc12 | -6.7
CCCOc1cc(C)c(S(=O)(=O)n2nnc3ccccc32)cc1C | -4.7
Cc1cccc2cc(CN(Cc3ccc4c(c3)OCO4)Cc3nnnn3C3CCCC3)c(=O)[nH]c12 | 4.1
CC1(C)CC(=O)C=C(N2CCCC2)C1 | -17.7
CCOc1ccc(N=C2NC(=O)S/C2=C\c2ccc(O)cc2)cc1 | -20.4
CCCCN(C)C(=O)C1CCN(Cc2ccccn2)CC1 | -13
